“And” between values parts separate entries of the source, which are not always exact repeats. Equal values may be shown once. Inconclusive results are not listed. Where a call stands in place of a potency, no number is given. Where a structure was tested more than once in an assay, its records may differ in their call. The source made the active and inactive calls. Unless noted, calls follow the shape of the dose curve; as a rule, active = well fitted curve in the direction sought with a large enough effect; inconclusive = small, poorly fitted or top-dose-only effect, or another doubt; inactive = no such curve, though single readings can be large; an effect the other way counts as inactive or inconclusive.
How the values were obtained:
[1] = High-throughput drug toxicity screening in the BPDCN cell line Cal-1 (AID 1224825; call rule not given here); settings: Cal-1 BPDCN cell viability, qHTS; at 45.8 µM (top of the series) unless noted
Summary of the method: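 500 Cal-1 cells/well, RPMI + glutamine + 10% FBS (phenol red-free); cpd added by pin tool; 48 h, 37C, 5% CO2; CTG 15 min RT, lumi read. Normalised: DMSO 100%, bortezomib 9.2 uM 0%.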

[2] = qHTS assay for measurement of the activity of small molecule inhibitors on Zika virus induced Caspase-3 activity in human iPSC derived neural progenitor cells (hNPCs) (AID 1224857); also: nearly all actives have a fitted effect of over 65% in size; also: potency is read from the fitted curve at half-maximal effect
Summary of the method: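 Cells were plated at 350 per well and grown 16 to 20 hours. Compound pretreatment lasted one hour, after which ZIKV (2 FFU/cell) was added for 6 hours. Percent inhibition was normalized between uninfected and infected controls.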

[3] = qHTS Screen of the MIPE 4.0 Collection Against Ewings Sarcoma (RDES) (AID 1259252); also: nearly all actives have a fitted effect of over 35% in size; also: potency is read from the fitted curve at half-maximal effect
Summary of the method: (§1)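 After a 4 h attachment period in RPMI/5% FBS, cells were pin-dosed with test compounds; DMSO served as negative and 9.2 uM bortezomib (final) as positive control. Luminescent CellTiter-Glo signal at 48 h defined viability.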

[4] = qHTS Screen of the MIPE 4.0 Collection Against Ewings Sarcoma (TC71) (AID 1259253); also: nearly all actives have a fitted effect of over 40% in size; also: potency is read from the fitted curve at half-maximal effect
Summary of the method: as §1

[5] = qHTS Screen of the MIPE 4.0 Collection Against Ewings Sarcoma (EW8) (AID 1259255); also: nearly all actives have a fitted effect of over 35% in size; also: potency is read from the fitted curve at half-maximal effect
Summary of the method: as §1

[6] = qHTS Screen of the MIPE 4.0 Collection Against Ewings Sarcoma (TC32) (AID 1259256); also: nearly all actives have a fitted effect of over 45% in size; also: potency is read from the fitted curve at half-maximal effect
Summary of the method: as §1

[7] = qHTS assay to identify small molecule inhibitors of chordoma cells - UCH-1 (AID 1259355); also: nearly all actives have a fitted effect of over 55% in size; also: potency is read from the fitted curve at half-maximal effect
Summary of the method: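 Seed 800 cells per well; incubate overnight at 37 C, 5% CO2. Add test compounds (15 concentrations), then the auranofin–topoisomerase-agent combination. Incubate 48hr, add CellTiter-Glo, wait 30min, read luminescence.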

[8] = qHTS assay to identify small molecule inhibitors of chordoma cells - UCH-2 (AID 1259356); also: potency is read from the fitted curve at half-maximal effect
[9] = P-glycoprotein substrates identified in KB-3-1 adenocarcinoma cell line, qHTS therapeutic library screen (AID 1346986); also: nearly all actives have a fitted effect of over 60% in size
Summary of the method: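 Cells seeded 500/well in DMEM/10% FCS; compounds pinned in dose-response; 72 h incubation; CellTiter-Glo added, 5 min, luminescence. KB-8-5-11 run ±tariquidar to test reversal of P-gp resistance.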

[10] = P-glycoprotein substrates identified in KB-8-5-11 adenocarcinoma cell line, qHTS therapeutic library screen (AID 1346987); also: nearly all actives have a fitted effect of over 65% in size; also: potency is read from the fitted curve at half-maximal effect
Summary of the method: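 KB-8-5-11, a colchicine-selected P-gp-overexpressing KB-3-1 subline, was grown without colchicine for the assay. Cells were seeded at 500 cells/well, dosed in concentration-response and incubated 72 h at 37 degree C, 5% CO2. Viability was read by CellTiter-Glo luminescence.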

[11] = Identifying Small Molecule Inhibitors of Pancreatic Cancer Stem Cells (SN12C, Adherent) (AID 1259358);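 also: cell survival measured after 48 h of compound exposure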; also: potency is read from the fitted curve at half-maximal effect
Summary of the method: (§2)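 Adherent (2D) versus sphere (3D) formats; spheres generated 14 d in SCM beforehand. Compound transferred by pin tool after 4 h, 48 h incubation, CellTiter-Glo endpoint.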

[12] = Identifying Small Molecule Inhibitors of Pancreatic Cancer Stem Cells (SN12C, Spheroid) (AID 1259360); settings: Potency: SN12C spheroid viability; also: potency is read from the fitted curve at half-maximal effect
Summary of the method: (§3)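 Monolayer and spheroid cultures are compared. Spheroids form over 14 days in stem cell medium on hydrogel-coated low-attachment plates, then are exposed to compound for 48 h before CellTiter-Glo luminescence.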

[13] = Identifying Small Molecule Inhibitors of Pancreatic Cancer Stem Cells (Panc1, Adherent) (AID 1259362); settings: Potency: viability; also: potency is read from the fitted curve at half-maximal effect
Summary of the method: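 Spheroids grown 14 days in stem cell media on hydrogel-coated nonadherent plates; 2D lines seeded directly. Compounds added after 4 h attachment, 48 h at 37C, 5% CO2; CellTiter-Glo luminescence normalized to DMSO (no inhibition) and no-cell wells (full inhibition).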

[14] = target: Atrial natriuretic peptide receptor 1 (Homo sapiens) (UniProt P16066); experiment: Natriuretic polypeptide receptor (hNpr1) antagonism - Pilot screen (AID 1347049; calls by dose curve;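 also: agonist-evoked cGMP luminescence read 20 min after hNppA addition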)
Summary of the method: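 Readout is cGMP-driven firefly luciferase luminescence in HEK293 cells carrying hNpr1 and a PDE5-domain GloSensor, read before and 20 min after 0.1 nM hNppA stimulation. Cells had 2% substrate reagent for 2 h and test compound for 30 min.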

[15] = target: Atrial natriuretic peptide receptor 2 (Homo sapiens) (UniProt P20594); experiment: Natriuretic polypeptide receptor (hNpr2) antagonism - Pilot subtype selectivity assay (AID 1347050; calls by dose curve)
Summary of the method: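 Pilot selectivity screen against hNpr2: HEK293 cGMP-sensor cells are treated with LOPAC1280 compounds, then with hNppC peptide at 1 nM final. The cGMP-driven luminescence change over 20 min at room temperature is the read-out.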

[16] = Identifying Small Molecule Inhibitors of Pancreatic Cancer Stem Cells (A278, Adherent) (AID 1259361);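 also: viability read after 48 h compound exposure; nearly all actives have a fitted effect of over 35% in size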
Summary of the method: as §2

[17] = Identifying Small Molecule Inhibitors of Pancreatic Cancer Stem Cells (A2780, Spheroid) (AID 1259357); settings: Potency: A2780 spheroid viability;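 also: compound exposure lasted 48 h before the ATP luminescence read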
Summary of the method: as §3

[18] = Identifying Small Molecule Inhibitors of Pancreatic Cancer Stem Cells (Panc1, Spheroid) (AID 1259359); settings: Panc1 spheroid cancer stem cell viability;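 also: potency is read from the fitted curve at half-maximal effect; compound exposure lasted 48 h before reading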
Summary of the method: as §3

[19] = Natriuretic polypeptide receptor (hNpr1) antagonism - Pilot counterscreen GloSensor control cell line (AID 1347045; calls by dose curve)
Summary of the method: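 HEK293 cGMP GloSensor cells preloaded 2 h with 2% GloSensor reagent, then compound 30 min before baseline luminescence read. Stimulated with 50 uM sodium nitroprusside, 20 min at room temperature, then read again; counterscreen for Npr1 antagonism.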

Chain of Atrial natriuretic peptide receptor 1 (Homo sapiens) (P16066 whole entry, looked up): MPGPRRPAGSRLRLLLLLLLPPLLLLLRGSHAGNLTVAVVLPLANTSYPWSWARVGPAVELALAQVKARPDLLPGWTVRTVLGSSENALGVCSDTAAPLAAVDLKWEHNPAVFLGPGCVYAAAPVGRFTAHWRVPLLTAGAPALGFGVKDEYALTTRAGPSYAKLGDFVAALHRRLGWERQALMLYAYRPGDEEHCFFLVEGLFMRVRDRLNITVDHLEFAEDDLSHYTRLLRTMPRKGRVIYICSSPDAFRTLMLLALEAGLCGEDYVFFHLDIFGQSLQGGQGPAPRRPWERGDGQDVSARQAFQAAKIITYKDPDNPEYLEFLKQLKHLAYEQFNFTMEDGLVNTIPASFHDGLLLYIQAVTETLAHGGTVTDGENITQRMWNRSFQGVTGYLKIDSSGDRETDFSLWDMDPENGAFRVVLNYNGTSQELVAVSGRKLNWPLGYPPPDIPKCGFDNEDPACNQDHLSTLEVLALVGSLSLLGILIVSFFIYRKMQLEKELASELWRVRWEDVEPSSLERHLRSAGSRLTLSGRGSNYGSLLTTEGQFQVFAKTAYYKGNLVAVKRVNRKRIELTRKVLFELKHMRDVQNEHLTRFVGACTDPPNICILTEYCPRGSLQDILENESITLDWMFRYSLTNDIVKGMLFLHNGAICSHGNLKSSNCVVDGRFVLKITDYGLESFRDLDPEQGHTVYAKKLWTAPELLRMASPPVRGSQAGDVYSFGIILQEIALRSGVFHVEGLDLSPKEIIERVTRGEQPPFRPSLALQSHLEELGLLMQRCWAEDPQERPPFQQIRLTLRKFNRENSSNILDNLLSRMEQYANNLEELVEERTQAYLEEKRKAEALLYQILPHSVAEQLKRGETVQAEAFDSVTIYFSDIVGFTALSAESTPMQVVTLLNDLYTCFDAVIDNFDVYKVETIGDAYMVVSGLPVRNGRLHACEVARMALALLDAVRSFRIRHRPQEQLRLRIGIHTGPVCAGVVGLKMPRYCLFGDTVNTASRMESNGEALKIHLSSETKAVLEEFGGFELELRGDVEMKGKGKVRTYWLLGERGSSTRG
Chain of Atrial natriuretic peptide receptor 2 (Homo sapiens) (P20594 whole entry, looked up): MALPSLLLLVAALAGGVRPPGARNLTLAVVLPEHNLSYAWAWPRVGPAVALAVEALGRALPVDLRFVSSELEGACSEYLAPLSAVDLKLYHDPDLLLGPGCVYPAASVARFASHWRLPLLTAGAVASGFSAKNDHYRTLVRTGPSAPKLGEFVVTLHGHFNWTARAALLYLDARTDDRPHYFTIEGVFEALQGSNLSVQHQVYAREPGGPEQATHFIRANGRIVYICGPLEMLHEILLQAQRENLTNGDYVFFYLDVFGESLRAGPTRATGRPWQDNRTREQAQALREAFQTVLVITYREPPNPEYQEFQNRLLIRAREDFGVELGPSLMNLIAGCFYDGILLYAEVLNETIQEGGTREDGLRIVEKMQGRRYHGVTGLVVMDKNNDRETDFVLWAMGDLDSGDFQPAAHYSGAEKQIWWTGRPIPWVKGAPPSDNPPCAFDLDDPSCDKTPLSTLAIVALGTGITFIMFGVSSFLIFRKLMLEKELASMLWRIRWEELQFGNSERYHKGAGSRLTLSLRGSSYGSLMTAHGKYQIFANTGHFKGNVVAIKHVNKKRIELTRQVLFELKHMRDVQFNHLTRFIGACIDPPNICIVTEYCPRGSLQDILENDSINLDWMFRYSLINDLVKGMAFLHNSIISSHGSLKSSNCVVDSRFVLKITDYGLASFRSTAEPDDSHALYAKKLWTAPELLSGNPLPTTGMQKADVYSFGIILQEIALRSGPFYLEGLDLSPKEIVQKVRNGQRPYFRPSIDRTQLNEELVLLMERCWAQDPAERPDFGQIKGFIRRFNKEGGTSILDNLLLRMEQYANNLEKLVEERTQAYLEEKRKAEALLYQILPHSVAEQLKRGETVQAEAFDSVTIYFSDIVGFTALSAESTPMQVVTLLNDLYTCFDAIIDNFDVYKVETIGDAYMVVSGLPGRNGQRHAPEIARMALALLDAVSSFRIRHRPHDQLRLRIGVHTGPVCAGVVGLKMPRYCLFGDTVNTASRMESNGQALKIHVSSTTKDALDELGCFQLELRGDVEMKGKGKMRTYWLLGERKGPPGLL

## C[C@]12CCC(=O)C=C1CC[C@@H]1[C@H]2[C@@H](O)C[C@@]2(C)[C@H]1CC[C@]2(O)C(=O)CO
[1]
  viability (% of control): 71.5%
[2]
  Potency: inactive
[3]
  Potency: 20.9 µM (active)
[4]
  Potency: inactive
[5]
  Potency: inactive
[6]
  Potency: inactive
[7]
  Potency: inactive
[8]
  Potency: inactive

## O=C(NC(Cc1cc(=O)[nH]c2ccccc12)C(=O)O)c1ccc(Cl)cc1 (stereo not given)
[1]
  viability (% of control): 108%
[2]
  Potency: inactive
[5]
  Potency: inactive
[7]
  Potency: inactive
[8]
  Potency: inactive
[9]
  Potency: inactive
[10]
  Potency: inactive

## Cc1ccc(S(=O)(=O)NC(=O)NN2CC3CCCC3C2)cc1 (stereo not given)
[1]
  viability (% of control): 35.2%
[2]
  Potency: inactive
[3]
  Potency: 18.7 µM (active)
[4]
  Potency: 16.6 µM (active)
[8]
  Potency: inactive
[10]
  Potency: inactive

## Cc1ccc(NC(=O)c2ccc(CN3CCN(C)CC3)cc2)cc1Nc1nccc(-c2cccnc2)n1
[1]
  viability (% of control): 81%
[2]
  Potency: inactive
[7]
  Potency: inactive
[8]
  Potency: inactive
[11]
  Potency: inactive
[12]
  Potency: inactive
[13]
  Potency: inactive
[10]
  Potency: inactive

## C[C@H](Cn1cnc2c(N)ncnc21)OCP(=O)(O)O
[1]
  viability (% of control): 130%
[2]
  Potency: inactive
[3]
  Potency: inactive
[4]
  Potency: inactive
[5]
  Potency: inactive
[7]
  Potency: inactive
[8]
  Potency: inactive
[9]
  Potency: inactive

## O=C(NOCC1CC1)c1ccc(F)c(F)c1Nc1ccc(I)cc1Cl
[1]
  viability (% of control): 7.67%
[2]
  Potency: inactive
[3]
  Potency: 20.9 µM (active)
[4]
  Potency: 20.9 µM (active)
[6]
  Potency: 16.6 µM (active)
[10]
  Potency: 18.4 µM (active)

## O=C(CCc1ccc(O)cc1)c1c(O)cc(O)cc1O
[1]
  viability (% of control): 41.1%
[2]
  Potency: inactive
[3]
  Potency: 0.166 µM (active)
[5]
  Potency: 5.9 µM (active)
[9]
  Potency: inactive
[10]
  Potency: inactive
[14]
  Potency: inactive
[15]
  Potency: inactive

## S=c1nc[nH]c2nc[nH]c12
[1]
  viability (% of control): 89.6%
[2]
  Potency: inactive
[4]
  Potency: 1.87 µM (active)
[5]
  Potency: 2.64 µM (active)
[8]
  Potency: inactive
[11]
  Potency: 38.2 µM (active)
[16]
  IC50 (viability decrease): 1.71 µM (active)
[13]
  Potency: 5.4 µM (active)
[10]
  Potency: 2.59 µM (active) and 2.64 µM (active)

## Cc1cc(=O)c2c(O)c3c(O)cc(=O)c4c3c3c(cc(O)c1c23)C(C)(C)C=4O
[1]
  viability (% of control): 94.6%
[2]
  Potency: inactive
[6]
  Potency: inactive
[7]
  Potency: 6.31 µM (active)
[8]
  Potency: 6.51 µM (active)
[10]
  Potency: 1.46 µM (active) and 4.69 µM (active)

## Cc1cccc(C#Cc2ccccc2)n1
[1]
  viability (% of control): 57.2%
[2]
  Potency: inactive and 6.31 µM (active)
[5]
  Potency: 18.7 µM (active)
[17]
  Potency: inactive
[11]
  Potency: inactive
[16]
  IC50 (viability decrease): inactive

## Cc1c(C(=O)NN2CCCCC2)nn(-c2ccc(Cl)cc2Cl)c1-c1ccc(Cl)cc1
[1]
  viability (% of control): 13.1%
[2]
  Potency: inactive
[4]
  Potency: 23.5 µM (active)
[5]
  Potency: 26.4 µM (active)
[6]
  Potency: 26.4 µM (active)
[8]
  Potency: inactive
[10]
  Potency: 20.6 µM (active)

## CC(C)C[C@H](NC(=O)[C@H](Cc1ccccc1)NC(=O)c1cnccn1)B(O)O
[1]
  viability (% of control): 3.36%
[2]
  Potency: inactive
[3]
  Potency: 0.0332 µM (active)
[4]
  Potency: 0.0418 µM (active)
[5]
  Potency: 0.0166 µM (active)
[6]
  Potency: 0.0372 µM (active)
[7]
  Potency: 12.6 nM (active) and 6.3 nM (active)
[11]
  Potency: 0.0166 µM (active)
[18]
  Potency: 0.0017 µM (active)
[12]
  Potency: 0.0105 µM (active)
[16]
  IC50 (viability decrease): 0.0037 µM (active)
[13]
  Potency: 0.0148 µM (active)

## Cc1nccn1CC1CCc2c(c3ccccc3n2C)C1=O (stereo not given)
[1]
  viability (% of control): 92.7%
[2]
  Potency: inactive
[4]
  Potency: 16.6 µM (active)
[5]
  Potency: inactive
[6]
  Potency: 13.2 µM (active)
[9]
  Potency: inactive
[10]
  Potency: inactive

## COC(=O)N[C@H](C(=O)N[C@@H](Cc1ccccc1)[C@@H](O)CN(Cc1ccc(-c2ccccn2)cc1)NC(=O)[C@@H](NC(=O)OC)C(C)(C)C)C(C)(C)C
[1]
  viability (% of control): 107%
[2]
  Potency: inactive
[3]
  Potency: inactive
[5]
  Potency: inactive
[6]
  Potency: inactive
[10]
  Potency: inactive

## CN(C)CCc1c[nH]c2ccc(Cn3cncn3)cc12
[1]
  viability (% of control): 54.2%
[2]
  Potency: inactive
[3]
  Potency: inactive
[4]
  Potency: inactive
[5]
  Potency: inactive
[6]
  Potency: inactive
[7]
  Potency: inactive
[8]
  Potency: inactive
[9]
  Potency: inactive
[10]
  Potency: inactive

## NC(=NCc1ccccc1)NC(=O)c1nc(Cl)c(N)nc1N
[1]
  viability (% of control): 133%
[2]
  Potency: inactive
[3]
  Potency: 16.6 µM (active)
[10]
  Potency: inactive
[19]
  Potency: inactive
[14]
  Potency: inactive
[15]
  Potency: inactive

## N[C@@H](Cc1cc(I)c(Oc2cc(I)c(O)c(I)c2)c(I)c1)C(=O)O
[1]
  viability (% of control): 123%
[2]
  Potency: inactive
[3]
  Potency: inactive
[5]
  Potency: inactive
[7]
  Potency: inactive
[8]
  Potency: inactive
[9]
  Potency: inactive
[10]
  Potency: inactive

## Clc1ccc2c(N3CCN(CCCN4CCN(c5ccnc6cc(Cl)ccc56)CC4)CC3)ccnc2c1
[1]
  viability (% of control): 112% [at 23.2 µM]
[2]
  Potency: inactive
[3]
  Potency: inactive
[4]
  Potency: inactive
[5]
  Potency: inactive
[10]
  Potency: inactive

Reference: PubChem BioAssay (NCATS)
